LASV entry inh: qHTS for Inhibitors of binding or entry into cells for Lassa Virus. hit rate 4.1% among 18,000. Potency, µM (doses to about 49.2 µM), for the others: at the top dose activity change, negative = inhibition, hits mostly inhibitors. Lassa virus pseudotyped entry inhibition, cell-based qHTS
Marburg entry: qHTS for Inhibitors of binding or entry into cells for Marburg Virus | Marburg virus pseudotype entry/binding inhibition, cell-based | Potency, µM (doses to about 49.2 µM), inactives show at the top dose activity change, negative = inhibition, most hits filed as inhibitors | hit rate 6.5% among 18,000
An asterisk follows results filed as active; ? = inconclusive; nt = no result shown; ! = not active in a repeat; [ ] = dose if it differs, or a comment. Shown are actives, neighbours in structure and some others; about 8% of the full set was active somewhere. Calls come from the whole dose curve; tested in HEK293 cells. % is set by controls: 0 for no effect and ±100 for the full control effect; potency is the fitted concentration of half-maximal effect.

SMILES	LASV entry inh	Marburg entry
COc1cc(=O)n2c(c1C(=O)N(C)Cc1nccs1)CCN(Cc1cc3ccccc3s1)CC2	-13%	8%
C/C1=C2N=C(/C=C3N=C(/C(C)=C4\[N-]C(C(CC(N)=O)C4(C)CCC(=O)NCC(C)OP(=O)([O-])OC4C(CO)OC(n5cnc6cc(C)c(C)cc65)C4O)C4(C)N=C1C(CCC(N)=O)C4(C)CC(N)=O)C(CCC(N)=O)C\3(C)C)C(CCC(N)=O)C/2(C)CC(N)=O.[CH3-].[Co+3] (stereo unspecified)	2.5µM*	3.2µM*
CON=C1C[C@]2(C[C@@H]3C[C@@H](C/C=C(\C)C[C@@H](C)/C=C/C=C4\CO[C@@H]5[C@H](O)C(C)=C[C@@H](C(=O)O3)[C@]45O)O2)O[C@H](/C(C)=C/C(C)C)[C@H]1C	32µM*	28µM*
Cc1cnc(CNc2cc(-c3ccoc3)ncn2)cn1	-2%	-4%
OC1(c2cccnc2)CCN(Cc2ccc3c(c2)CN(Cc2cccc(F)c2F)CCO3)CC1	-5%	?
O=c1oc2c(O)c(O)cc3c(=O)oc4c(O)c(O)cc1c4c23	-2%	1µM*
Cc1ccc(C(=O)c2cc(O)c(O)c([N+](=O)[O-])c2)cc1	-17%	-20%
CC(=O)OC1CC2C(C)(C)C(O)CC[C@@]2(C)C2CC[C@@]3(C)C(c4ccoc4)OC(=O)C4OC43[C@]12C (stereo partly specified)	-8%	?
COC(=O)Nc1nc2ccc(S(=O)(=O)c3ccc(NC(=O)Nc4cc(C(F)(F)F)ccc4F)cc3)cc2[nH]1	-20%	-29%
Cc1c(C(=O)N(C)Cc2cccc3ncccc23)cnn1-c1nccc(-c2ccccc2F)n1	-10%	10%
CO[C@@H]1[C@@H](O[C@@H]2O[C@H](C)[C@@H](O[C@H]3C[C@@](C)(O)[C@@H](OC(=O)CC(C)C)[C@H](C)O3)[C@H](N(C)C)[C@H]2O)[C@@H](CC=O)C[C@@H](C)C(=O)/C=C/C2OC2C[C@@H](C)OC(=O)C[C@H]1OC(C)=O (stereo partly specified)	?	13µM*
COC(=O)CC=C[C@@H](C)[C@H](NC(=O)OC)c1ccccc1Br	14%[8.59 µM]	-29%[8.59 µM]
Cc1cc(O)c(C)c2c1CC[C@H]1[C@H](C)C(=O)O[C@H]21	-13%	10%
COC(=O)N[C@@H](c1cccc(C)c1)[C@]1(C(=O)OC)CCCC1=O	11%[8.59 µM]	?
OC(CN1CCN(c2cccc(Cl)c2)CC1)C(c1ccccc1)c1ccccc1 (stereo unspecified)	28µM*	35µM*
CC[C@H](C)[C@H](NC(=O)[C@H](Cc1ccc(O)cc1)NC(=O)[C@@H]1CCCN1C(=O)[C@H](CCCCN)NC(=O)[C@@H](N)CCCCN)C(=O)N[C@@H](CC(C)C)C(=O)O	-6%	9%
Cc1ccc2c(c1)CN(CCNC(=O)c1ccc3nc(C)[nH]c3c1)CC(C)O2 (stereo unspecified)	-7%	1%
CCC1CN(CCNC(=O)c2ccc3c(c2)OCO3)Cc2cc(OC)ccc2O1 (stereo unspecified)	-11%	0%
CCOC(=O)NN=C1C[C@@H](O)[C@@H](O)[C@@H]2[C@H]3C(=O)N(c4cccc(Oc5ccccc5)c4)C(=O)[C@@H]3CC[C@@H]12	-10%[8.59 µM]	37%[8.59 µM]
CCCCCCCCCCCCCCCCOP(=O)([O-])OCC[N+](C)(C)C	9%	-10%
C[N+](C)(C)CCCCCC[N+](C)(C)C	10%	10%
COc1cc(-c2c(OC)cccc2OC)cc2c1OCCN(C(=O)CCn1nc(C)cc1C)C2	-13%	-4%
CC(C)[C@@H](C)/C=C/[C@@H](C)[C@H]1CC[C@H]2/C(=C/C=C3\C[C@@H](O)CC[C@@H]3C)CCC[C@]12C	22µM*	13%
[H+].[H+].[Hg+2].[O-]B([O-])[O-].[c-]1ccccc1	1µM*	?
CCCNC(=O)OC[C@H]1O[C@H](CCON=C(C)CCN2CCCc3nc(C)c(C)cc32)C=C[C@H]1Oc1ccc(OC)cc1	28%[8.59 µM]	?
SMILES	LASV entry inh	Marburg entry
CCCCCCCC1=CC2=CC(=O)C(C)(O)C(=O)C2=CN1CCCC (stereo unspecified)	8%[8.59 µM]	?
NCCCC[C@H](N)C(=O)O	-11%	2%
CCOc1ccc(C(=O)OCCN(CC)CC)cc1	-11%	-7%
O=C(NCC1CCC2(CCN(Cc3ccccc3O)CC2)O1)C1CCCO1 (stereo unspecified)	-2%	-23%
CC1CC[C@@]2(OC1)OC1CC3C4CC[C@@H]5CC(O)CC[C@@]5(C)C4CC[C@]3(C)C1C2C (stereo partly specified)	-2%	17%
O=C(Nc1ccc(Br)cc1)c1cc(Br)c(Br)s1	?	-21%
Cc1nc(NCc2ccc3nsnc3c2)sc1-c1ccn(C)n1	2%	-9%
CN(C(=O)COc1nc2ccccc2s1)c1ccccc1	-3%	3%
CC(C)C[C@H]1C(=O)N2CCC[C@H]2[C@]2(O)O[C@](NC(=O)[C@@H]3C=C4c5cccc6[nH]c(Br)c(c56)C[C@H]4N(C)C3)(C(C)C)C(=O)N12	25µM*!	?
CCCNC[C@H](O)COc1ccccc1C(=O)CCc1ccccc1	-12%[17.8 µM]	8.9µM*
CN1C2CCC1CC(OC(c1ccc(F)cc1)c1ccc(F)cc1)C2 (stereo unspecified)	?	5.6µM*
CS(=O)(=O)Nc1ccc(-c2ccc3c(NC(=O)C4CC4)n[nH]c3c2)cc1	-74%	11%
COc1ccc2[nH]c3c(c2c1)CCN=C3C	5%[17.8 µM]	?
Oc1cc(O)c2c(c1)OC(c1cc(O)c(O)c(O)c1)C(O)C2 (stereo unspecified)	3%	?
CCC1=C[C@@H]2CN(C1)Cc1c([nH]c3ccccc13)[C@@](C(=O)OC)(c1cc3c(cc1OC)N(C)[C@H]1[C@@](O)(C(=O)OC)[C@H](OC(C)=O)[C@]4(CC)C=CCN5CC[C@]31[C@@H]54)C2	13µM*!	1.4µM*!
Cc1cccc(C(=O)N2CCOc3ccc(CN(C)Cc4cc(C5CC5)n[nH]4)cc3C2)n1	-8%	-3%
Cn1cnnc1Sc1c([N+](=O)[O-])ncn1C	-9%	-3%
COc1ccc2cc1Oc1ccc(cc1)C[C@H]1c3cc(c(OC)cc3CCN1C)Oc1c(OC)c(OC)cc3c1[C@H](C2)N(C)CC3	13µM*	3.5µM*
CC(=O)OC1CC2C(C)(C)C=CC(=O)[C@@]2(C)C2CC[C@@]3(C)C(c4ccoc4)OC(=O)C4OC43[C@]12C (stereo partly specified)	18%	8%
O[N+]1=CC=CCC1=S.On1ccccc1=S.[Zn]	3.5µM*	4.5µM*
COc1cccc(CNC(=O)c2c(OC)cc(=O)n3c2CCN(C(=O)c2ccccc2Cl)CC3)c1	-11%	-3%
CCCCCCCCNS(=O)(=O)CCNCCc1ccccc1	4%	-11%
CC12C=C(C=Cc3ccccc3)C(C)(C1)C(c1ccccc1)CC2=O (stereo unspecified)	-11%[8.59 µM]	-4%[8.59 µM]
CCCN(CCC)C1CCc2cccc(O)c2C1 (stereo unspecified)	32µM*	22µM*
Cc1c(C(=O)N(C)C2CCOC2)sc2ncnc(NCC3(c4ccccc4)CCOCC3)c12 (stereo unspecified)	-10%	-1%

Assay outcomes (PubChem BioAssay)
